# Records with an inconclusive call do not appear. Active and inactive are the calls of the source. Calls follow the shape of the dose curve; as a rule, active = well fitted activation curve with a large enough effect; inconclusive = small, poorly fitted or top-dose-only effect; inactive = no such curve, though single readings can be large or run the other way.
# Assay: qHTS Assay for Identifying a Potential Treatment of Ataxia-Telangiectasia: Hit Validation;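 also: phospho-KAP1 level by AlphaLISA as a proxy for ATM-like kinase activity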; as to activity change, positive = activation: 0% is about no effect
# Conditions: Ataxia-telangiectasia cell-based hit validation qHTS, in ATM-null A-T patient fibroblasts; series mostly up to 76.9 µM; activity change, positive = activation: at the top concentration
# Method in brief: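 KAP-1 phosphorylation was read by AlphaLISA as a measure of ATM-like activity in ATM-null F2112 fibroblasts. Compounds spanned up to 76.7 uM final, with 60 min exposure at 37C and a 6 hr detection incubation at 25C.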
# Potency is read from the fitted curve at half-maximal effect.
Structure (SMILES),"activity change, positive = activation",Potency
Cc1ccc(NC(=O)Nc2cccnc2)cc1NC(=O)Nc1cccnc1,4.55% (inactive),
C=CCC(CC)C(=O)NC(=O)N1CCCc2ccccc21 (centres undefined),1.61% (inactive),
Cn1cnc([N+](=O)[O-])c1SCCO,6.99% (inactive),
O=C(c1cccc(F)c1)N1CCCC(C(=O)N2CCCCCC2)C1 (centres undefined),,29.2 µM (active)
O=C(c1ccc(F)cc1)c1ccc(N2CCCCC2)cc1,,29.2 µM (active)
COCCCNC(=O)c1c[nH]c2ccc(S(=O)(=O)N(C)c3ccccc3C)cc2c1=O,2.81% (inactive),
O=C(NC12CC3CC(CC(C3)C1)C2)c1cccc(OC(F)F)c1,-1.74% (inactive),
Cc1ccc(OCC(=O)N(Cc2cccs2)C2CCS(=O)(=O)C2)cc1C (centres undefined),21.7% (inactive),
O=c1c(-c2ccc(Cl)cc2)c[nH]n1-c1ccccc1,2.43% (inactive),
COc1ccc(NCc2cc(=O)oc3cc(NC(C)=O)ccc23)cc1,11.8% (inactive),
Cc1ccc(C)c(-n2c(SCC(=O)NC(C(=O)O)C(C)C)nnc2-c2cccc(Cl)c2)c1 (centres undefined),,36.8 µM (active)
CC(C)(C=O)C1=CC(=O)c2ccccc2C1=O,,20.7 µM (active)
COc1ccc(Oc2ncnc3c2oc2ccc(Br)cc23)cc1,23.3% (inactive),
CCn1c(N2CCN(CC(=O)c3c[nH]c4ccccc34)CC2)nc2c1c(=O)[nH]c(=O)n2C,37.8% (inactive),
COc1ccc(CNC(=O)COc2cccnc2[N+](=O)[O-])cc1OC,-0.35% (inactive),
COc1ccc2nc(NCCCNC(=O)c3cc(OC)c(OC)c(OC)c3)c(C#N)cc2c1,-6.94% (inactive),
CCS(=O)(=O)N1Cc2ccccc2CC1C(=O)Nc1cccc(OC)c1 (centres undefined),1.61% (inactive),
CC(C)(C)C1CCC2(CC1)SCC(=O)N2c1ccccc1 (centres undefined),16.1% (inactive),
COc1ccc2c(c1)cc(C(=O)N[C@H](C(=O)N1CCC(C(=O)O)CC1)C(C)C)n2C,1.2% (inactive),

# Reference: PubChem BioAssay AID493192 (National Center for Advancing Translational Sciences (NCATS), 2011)
